High-throughput results: PubChem, National Center for Advancing Translational Sciences (NCATS)
TbPYK inhibitor: inhibitors of Trypanosoma brucei pyruvate kinase; Q57TT1; TbPYK enzyme, Kinase-Glo Plus ATP luminescence, 45 min; Potency, µM (highest dose often 76.8 µM), for the others: at the top dose activity, negative = inhibition, hits mostly inhibitors; actives 0.12% (n = 410,000); AID 624173; note: potency is the fitted concentration of half-maximal effect; nearly all actives have a fitted effect of over 50% in size
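Readout: single end-point luminescence (Kinase-Glo Plus, 10 min). Reaction conditions were TbPYK/substrate plus 130 uM ADP, 45 min at RT, pH 7.2 TEA buffer. No-enzyme wells served as controls, and data were normalized before concentration-response fitting.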
VACV mCherry inh: vaccinia inhibition (mCherry reporter) | Vaccinia virus mCherry reporter infection, fluorescence | Potency, µM (doses to about 36.5 µM), for the others: top-dose activity change, negative = inhibition, most hits filed as inhibitors | actives 0.63% (n = 310,000) | AID 720579; calls by dose curve; tested in A549 cells; note: potency is the fitted concentration of half-maximal effect; nearly all actives have a fitted effect of over 35% in size
HCMV antiviral: human cytomegalovirus inhibition; HFF cells, HCMV-luciferase reporter, 72 h; active compounds read low; activity change, negative = inhibition, % at 57.5 µM; actives 4.5% (n = 410,000); in the data active = activity change below about -60%; inconclusive = no clear call, values can overlap the other calls; inactive = above about -39%
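Luciferase read-out from HCMV-luciferase-infected HFFs (MOI 1 PFU/cell) 72 h post infection at 37C; compounds added after 16 h cell attachment; activity normalized between buffer-only basal and Salinomycin (10uM) inhibitor controls.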
LmPK inhibitor: LmPK (Leishmania mexicana) enzyme inhibition | purified LmPK, Kinase-Glo ATP luminescence, 1 h | Potency, µM (titrated, usually from 57.5 µM), without a hit: at the top dose activity change, negative = inhibition, most hits filed as inhibitors | actives 0.37% (n = 290,000) | AID 1721; note: potency is the fitted concentration of half-maximal effect
Target sequence (Q27686 whole entry, looked up): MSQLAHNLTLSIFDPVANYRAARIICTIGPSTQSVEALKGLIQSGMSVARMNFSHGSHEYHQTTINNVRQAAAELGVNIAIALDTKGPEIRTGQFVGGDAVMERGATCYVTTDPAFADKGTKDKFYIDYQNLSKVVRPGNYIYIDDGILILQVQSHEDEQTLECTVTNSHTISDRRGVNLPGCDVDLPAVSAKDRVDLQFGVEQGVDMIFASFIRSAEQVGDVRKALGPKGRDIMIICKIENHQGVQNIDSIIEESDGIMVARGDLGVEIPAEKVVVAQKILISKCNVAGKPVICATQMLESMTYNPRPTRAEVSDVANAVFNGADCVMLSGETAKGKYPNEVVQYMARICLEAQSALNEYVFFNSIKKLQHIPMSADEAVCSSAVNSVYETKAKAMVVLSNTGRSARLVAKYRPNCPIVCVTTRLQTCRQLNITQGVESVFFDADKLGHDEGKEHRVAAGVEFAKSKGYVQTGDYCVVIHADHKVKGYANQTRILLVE
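Screened at intermediate enzyme activity to detect both inhibitors and activators: LmPK at 0.1 nM, with a 0.5 nM enzyme column as activation reference. PEP 0.5 mM, ADP 0.1 mM; ATP detected by luminescence after 1 h.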
Vaccinia Venus: inhibitors of vaccinia virus (Venus reporter) | Potency, µM (titrated, usually from 36.5 µM), for the others: at the highest dose activity change, negative = inhibition, most hits filed as inhibitors | actives 0.46% (n = 330,000) | AID 720580 | Vaccinia virus Venus reporter expression, fluorescence; calls by dose curve; tested in A549 cells; note: potency is the fitted concentration of half-maximal effect; nearly all actives have a fitted effect of over 30% in size
An asterisk follows results filed as active; i = inactive; ? = inconclusive; / = not tested or not shown; + = active, no number; [ ] = another dose, or the depositor's remark. An excerpt weighted towards active compounds, which were near 5% of everything screened. Unless noted, calls come from the whole dose curve; as a rule, active = well fitted curve in the direction sought with a large enough effect; inconclusive = small, poorly fitted or top-dose-only effect, or another doubt; inactive = no such curve, though single readings can be large; an effect the other way counts as inactive or inconclusive. % is set by controls: 0 for no effect and ±100 for the full control effect.

SMILES	TbPYK inhibitor	VACV mCherry inh	HCMV antiviral	LmPK inhibitor	Vaccinia Venus
CCOC(=O)C(NC(=O)c1ccccc1Cl)(Nc1ccc(C)c(C)c1)C(F)(F)F (stereo not given)	-2.6%	-4.4%	-18.5	-0.5%	-11.4%
Cc1ccc(NS(=O)(=O)c2ccc3c(c2)CC(=O)N3)cc1F	-2.7%	-23.1%	-62.4*	/	-10.9%
O=C(Nc1ccc(Br)c(C(F)(F)F)c1)c1ccccc1	-10.3%	?	-89.6*	3.3%	-28.2%
Cn1nnnc1SCc1nc2scc(-c3ccc(Cl)cc3)c2c(=O)[nH]1	6.5%	i	-69.8*	-1.7%	-7.8%
O=C(CSc1ccc2ccccc2c1)N1CCN(c2ccc(O)cc2)CC1	?	/	-77.5*	-4.8%	/
COc1ccc(C(=O)N2CCCC(c3cc(C(=O)Nc4ccccc4)no3)C2)cc1 (stereo not given)	0.5%	-2.9%	-72.5*	/	-8.8%
O=C(c1ccc2c(c1)OCO2)N1CCN=C1SCc1cccnc1	1.6%	30.1%	-20.2	0.8%	1.6%
NS(=O)(=O)c1cnccc1Nc1ccc(Cl)cc1	-1.4%	-4.6%	-28.1	-2.0%	-15.5%
COc1ccc(OC)c(-n2c(-c3ccc(O)cc3O)n[nH]c2=S)c1	?	-10.6%	6.7	8.91µM*	-18.1%
Nc1ccc(C2(c3ccc(N)cc3)CCCCC2)cc1	1.7%	4.6%	2.5	3.7%	1.9%
Fc1ccc2[nH]c3c(N4CCN(c5ccccc5)CC4)ncnc3c2c1	-3.6%	?	-97.3*	1.0%	?
COc1ccc(Cl)cc1NC(=O)CCS(=O)(=O)c1cccc2nonc12	-9.8%	i	-86.0*	/	-23.4%
COc1ccc(C(=O)Nc2ccc(C)cn2)cc1S(=O)(=O)N1CCCc2ccccc21	-1.5%	-11.1%	?	/	-19.1%
CCCCCCSc1cccc(-c2nc3cc(C)ccn3c2NCc2ccccc2)c1	-5.6%	-21.9%	55.4	/	?
CCOC(=O)c1sc(=S)n(C)c1NC(=O)c1ccc(C(C)(C)C)cc1	-16.0%	-14.3%	-72.9*	5.3%	-23.3%
CC(C)c1ccc(CN(C(=O)c2cccs2)C2CCS(=O)(=O)C2)cc1 (stereo not given)	-0.5%	-23.6%	-68.9*	-0.2%	-10.5%
CC(Sc1nnc(-c2cccnc2)n1-c1ccccc1F)C(=O)N1CCCc2ccccc21 (stereo not given)	/	/	-64.6*	2.4%	/
Oc1cc(-c2ccncc2)cc2cccnc12	-2.1%	/	-96.9*	/	/
COc1cc(NC(=O)c2ccc3c(c2)S(=O)(=O)N=C2CCCCCN23)cc(OC)c1	0.7%	i	-17.3	/	-13.1%
O=C(NCc1ccc(Cl)cc1)N1CCN(Cc2ccccc2)CC1	-2.1%	/	-93.0*	-3.7%	/
CCOC(=O)c1cc(-c2ccccc2)nc2nc(N3CCCCC3)sc12	15.4%	-8.7%	-4.5	-3.7%	0.0%
C=CCNC(=S)Nc1cccc([N+](=O)[O-])c1	-3.5%	?	-89.7*	1.3%	-8.2%
CCOC(=O)c1c(C)c(-c2ccccc2)n(CC(=O)Nc2cc(OC)cc(OC)c2)c1C	-5.4%	-18.9%	-30.2	/	-15.5%
CCOC(=O)CS(=O)(=O)c1nc(-c2ccc(F)cc2)cc(C(F)(F)F)n1	-5.1%	/	/	0.1%	10µM*
O=C(CSc1nc2ccccc2c(=O)n1-c1ccc(F)cc1F)Nc1ccc2c(c1)CCC2	-1.8%	/	-71.9*	3.7%	/
SMILES	TbPYK inhibitor	VACV mCherry inh	HCMV antiviral	LmPK inhibitor	Vaccinia Venus
COc1cccc(S(=O)(=O)c2nc(C)c3c(n2)CCC3)c1	0.6%	/	-80.6*	2.6%	/
Cc1ccc(NC(=O)Nc2cc3c(cc2N2CCCCC2)n(C)c(=O)n3C)cc1Cl	-3.5%	?	-98.8*	/	?
CCN(CC)S(=O)(=O)c1cccc(-c2nnc(SCc3nc4ccccc4s3)o2)c1	-7.5%	/	-7.0	-0.5%	28.2µM*
COC(=O)c1nnn(CC(=O)Nc2ccc(Br)c(C)c2)c1N	1.1%	-0.3%	41.2	/	-3.4%
CCc1ccccc1-n1nnc(-c2nsc(NC(=O)c3ccc(C)c(C)c3)n2)c1C	-1.8%	-29.4%[7.34 µM]	-92.3*	/	?
Cc1cc(N)n2nc(-c3ccccc3)c(-c3ccccc3)c2n1	5.5%	/	/	6.8%	/
O=C(CCc1ccc(S(=O)(=O)N2CCOCC2)cc1)Nc1nc(COc2ccccc2)cs1	-2.7%	/	-92.5*	6.3%	/
Cc1cc2c(nn1)CCc1nonc1-2	-3.1%	/	42.0	5.6%	/
Cc1ccc(-c2c3c(=O)n(C)c(=O)n(C)c3c3n2-c2ccccc2NC3c2ccc(C)cc2O)cc1 (stereo not given)	0.1%	?	-96.1*	/	-38.9%
CCOc1ccc(N(CC(=O)NCCc2ccccc2)S(=O)(=O)c2ccccc2)cc1	3.4%	-18.5%	-28.3	1.1%	-19.5%
COc1cc2c(ccc3cc(OC)c(OC)c(O)c32)cc1O	-11.3%	-10.5%	-104.8*	12.7%	-20.2%
COc1ccc(Cn2c(O)c(C=Nc3ccccc3)c3ccccc3c2=O)cc1	-3.3%	i	-63.3*	-2.3%	?
COc1ccc(CN2CCc3ccccc3C2)c(OC)c1	8.0%	-14.4%[7.34 µM]	8.8	-0.7%	0.7%[7.34 µM]
Cc1cc(C)nc(NS(=O)(=O)c2ccc(N/C=C3\CCCC3=O)cc2)n1	1.1%	/	70.2	2.3%	-17.3%
O=C(c1ccc(CSc2nc3ccncc3n2Cc2ccccc2)cc1)N1CCCCCC1	-7.7%	-16.0%	14.2	/	-10.1%
O=C(N/N=C/c1cc(Br)ccc1O)c1ccncc1	-15.4%	?	0.0	-0.5%	-24.4%
COc1cccc(OCC(=O)Nc2ccncc2)c1	0.5%	i	-23.9	-2.6%	-11.2%
CC(C)COc1ccc(CSCCNC(=S)Nc2ccccc2)cc1	3.2%	/	20.9	-3.0%	10µM*
C/C(=N\NC(N)=S)C1C2C3CC4C5CC(C42)C1C53 (stereo not given)	-0.7%	11.2µM*	-62.4*	0.3%	?
COc1ccc(/C=N/Nc2cc(C)nc3ccc(OC)cc23)c(OC)c1	-7.5%	?	-105.1*	-0.7%	?
CCc1ccc(NC(=O)c2ccc(F)c(S(=O)(=O)NCCc3ccc(OC)c(OC)c3)c2)cc1	7.9%	?	-83.3*	/	?
CC(=O)N(/N=C1\Sc2ccccc2C1=O)c1ccc(C)cc1C	-9.3%	-8.5%	-85.6*	2.1%	0.0%
